# In PubChem BioAssay AID651844 (Broad Institute, 2012):
# Entries with a potency or affinity are not part of this list. Inconclusive results are not listed. The source made the active and inactive calls.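 How the source made its calls: active means every test run shows a luminescence drop with half-maximal concentration at most twice the top tested dose; inconclusive means test runs disagree, weak flat response, or unreliable curve fit; inactive means the rest.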
# Assay: mouse fibroblast viability loss – cell-based, dry powder samples, cytotoxicity control, dose response (AID 651844)
# Details: NIH/3T3 viability, CellTiter-Glo ATP luminescence, 90 h; series mostly up to 16 µM
row,Structure (SMILES),outcome
1,CNC[C@H]1Oc2c(NC(=O)c3ccccc3)cccc2C(=O)N(C(C)C)C[C@@H]1C,inactive
2,C[C@H]1CN([C@@H](C)CO)C(=O)c2cccc(NC(=O)c3ccncc3)c2O[C@@H]1CN(C)Cc1ccncc1,inactive
3,CC(C)N(C)C(=O)c1cccc(NC(=O)c2ccncc2)c1OCCCN(C)C(=O)OC(C)(C)C,inactive
4,CC(C)N1C[C@H](C)[C@@H](CN(C)Cc2ccccc2Cl)Oc2c(NC(=O)c3ccncc3)cccc2C1=O,inactive
5,C[C@H]1CN([C@@H](C)CO)C(=O)c2cccc(NC(=O)c3ccncc3)c2O[C@@H]1CN(C)Cc1ccc(C(F)(F)F)cc1,inactive
6,CNC[C@@H]1Oc2c(NC(=O)c3ccncc3)cccc2C(=O)N(C(C)C)C[C@H]1C,inactive
7,CC(C)N1C[C@H](C)[C@@H](CN(C)C(=O)OC(C)(C)C)Oc2c(NC(=O)c3ccncc3)cccc2C1=O,inactive
8,C[C@H]1CN([C@@H](C)CO)C(=O)c2cccc(NC(=O)c3ccncc3)c2O[C@@H]1CN(C)Cc1ccc(C(=O)O)cc1,inactive
9,CC(C)N1C[C@H](C)[C@@H](CN(C)Cc2ccccc2)Oc2c(NC(=O)c3ccncc3)cccc2C1=O,inactive
10,CCCn1ncc(CN(C)C[C@H]2Oc3c(NC(=O)c4ccncc4)cccc3C(=O)N(C(C)C)C[C@@H]2C)c1C,inactive
11,C[C@H]1CN([C@@H](C)CO)C(=O)c2cccc(NC(=O)c3ccncc3)c2O[C@@H]1CN(C)Cc1ccc2c(c1)OCO2,inactive
12,CC(C)N1C[C@H](C)[C@@H](CN(C)C(=O)OC(C)(C)C)Oc2c(NC(=O)c3cccnc3)cccc2C1=O,inactive
